HEK293 tox – HEK 293 cell cytotoxicity; Potency, µM (titrated, usually from 115 µM), inactives show at the top dose activity change, negative = cytotoxicity, actives largely listed as inhibitors; HEK 293 viability, ATP luminescence (CellTiter-Glo), 48-72 h; 94,000 compounds, 6.6% hits; AID 1345083; further: nearly all actives have a fitted effect of over 60% in size
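Viability of HEK 293 cells, plated at 250 cells/well, was judged by cellular ATP after compound treatment for 48 or 72 hr. Luminescence was imaged 10 min after CellTiter-Glo addition at room temperature.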
FLuc inh – inhibitors of firefly (Photinus pyralis) luciferase; purified P. pyralis luciferase, luminescence, biochemical; 76,000 compounds, 2.5% hits; AID 1347043; Potency, µM (highest dose often 115 µM), hits mostly inhibitors; P08659; further: nearly all actives have a fitted effect of over 65% in size
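Purified P. pyralis luciferase (10nM final) in 50mM Tris acetate pH 7.5, 10mM Mg acetate, 0.01% Tween-20, 0.05% BSA with 10uM D-luciferin and 10uM ATP. Compounds titrated qHTS. Luminescence imaged on CCD.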
NPR1 antag – antagonists of human natriuretic peptide receptor Npr1; 76,000 compounds, 1.6% hits; HEK293 hNpr1 GloSensor cGMP, ANP-stimulated luminescence; Potency, µM (doses to about 46.3 µM), without a hit: at the top dose activity change, negative = inhibition, actives largely listed as inhibitors; P16066; calls by dose curve; further: nearly all actives have a fitted effect of over 60% in size
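HEK293 cells stably expressing human Npr1 and cGMP GloSensor pGS-40F, loaded 2 h with 2% GloSensor reagent, given compound 30 min at room temperature. Luminescence read before and 20 min after 0.1 nM hNppA.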
NIH3T3 tox – cytotoxic compounds in NIH 3T3 cells | 94,000 compounds, 4.3% hits | Potency, µM (highest dose often 96.7 µM), without a hit: at the highest dose activity change, negative = cytotoxicity, hits mostly inhibitors | NIH 3T3 viability, CellTiter-Glo ATP luminescence, 48-72 h | AID 1345082; further: nearly all actives have a fitted effect of over 55% in size
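Cytotoxicity is measured as loss of cellular ATP: NIH 3T3 cells (400/well) are exposed to compound for 48 or 72 hr at 37 °C, then CellTiter-Glo luminescence is imaged after 10 min at room temperature.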
The depositor's hits bear a star; i = inactive; ? = inconclusive; . = not tested or not shown; [ ] = remark or other dose. A selection: hits, their analogues and other compounds. The true share with any hit is near 11%. Unless noted, the call rests on the fitted dose curve; in most records, active means well fitted curve in the direction sought with a large enough effect; inconclusive means small, poorly fitted or top-dose-only effect, or another doubt; inactive means no such curve, though single readings can be large; an effect the other way counts as inactive or inconclusive. On the % scale 0 is the no-effect control and ±100 the full control effect; potency means the concentration at half of the fitted maximal effect.

SMILES | HEK293 tox | FLuc inh | NPR1 antag | NIH3T3 tox
COc1ccc(-c2ccc3c(c2)C(=O)N2CC[C@H](NC(=O)COCC(=O)O)[C@H]2C(=O)N3)c(OC)c1 | -24% | ? | 1% | -16%
O=C(C1CCCN1C(=O)c1ccc(Cl)nc1)N1CCC(N2CCCC2=O)CC1 (centres undefined) | 4% | . | . | -1%
COc1ccc(C(=O)NC2CCN(c3nccc(Nc4ccccc4Cl)n3)CC2)cc1 | -9% | . | . | ?
O=C(NCc1cccs1)C1CN(C2CCCC2)C(=O)N1 (centres undefined) | i | . | . | -12%[138 µM]
CN1CC[C@H](N(Cc2ccccc2)C(=O)CC2CCCC2)C[C@H](O)C1 | -26% | . | . | ?
COc1ccc(CN2C(=O)[C@@H]3C[C@@H](CN3Cc3ccccc3OC)Oc3ccccc32)cc1 | i | i | -12% | i
CCN(CC)C(=O)CCc1c(C)nn(-c2ccc(F)cc2)c1Oc1cccc(F)c1 | ? | i | -22% | ?
O=C(Nc1nc2c(s1)CCC2)C1CC(=O)N(c2n[nH]c3cccc(F)c23)C1 (centres undefined) | 45µM* | i | 1% | ?
COc1ccc(-c2cccc(C(=O)N3CCC(C#N)CC3)c2)nn1 | ? | . | . | -8%
CN(C)c1cccc(C(=O)NC2CCN(c3cc(-c4cccs4)[nH]n3)C2)c1 (centres undefined) | ? | 32µM* | -21% | ?
O=C(NCc1ccc(F)cc1)c1ccc2nnc(Cc3ccc(Cl)cc3)n2c1 | 40µM* | . | . | ?
O=C1CN(Cc2ccc(-c3ccsc3)cc2)CCN1c1cc(Cl)ncn1 | 35µM* | i | ? | ?
COC(=O)CNC(=O)C1CCCN(Cc2cccc(-c3cccc(C)c3)c2)C1 (centres undefined) | -21% | . | . | ?
C#CCNC(=O)c1cc(-c2ccsc2)c2nncn2n1 | -24%[172 µM] | . | . | ?
COC(=O)[C@@H]1Cc2ncn(C(C)C)c2CN1S(=O)(=O)Cc1ccccc1 | 3%[172 µM] | i | -2%[70.6 µM] | -7%[174 µM]
O=C(NC1CCCN(c2cc(-c3ccccc3)[nH]n2)C1)c1ccc2nc[nH]c2c1 (centres undefined) | -12% | 32µM* | 2% | -6%
Cn1nc(C(=O)N2CCC3(CC2)CC(CO)N(C(=O)c2ccccc2)C3)c2ccccc21 (centres undefined) | -14% | i | -5% | ?
CCNC(=O)N1CC(c2noc(COc3ccc(OC)cc3)n2)C1 | 5% | i | 1% | -17%
Fc1ccccc1-c1nnc([C@H]2CCN(Cc3cccc(OC(F)(F)F)c3)C2)o1 | 112µM* | i | -1%[70.6 µM] | ?
CC(C)C1=NOC2(CCN(Cc3ccc(F)cc3)C2)C1 (centres undefined) | -11%[172 µM] | . | . | -5%[138 µM]
Cn1cc(-c2ccccc2Oc2ccccc2)c2nc(CN3CCOCC3)cn2c1=O | -7%[172 µM] | i | 1%[70.6 µM] | 89µM*
O=C(CN1C(=O)NC2(CCOCC2)C1=O)Nc1ccc2c(c1)OCCO2 | 2% | 45µM* | 3% | 1%
CCc1cccc2c(C(CC(=O)NCc3ccco3)c3cccc([N+](=O)[O-])c3)c[nH]c12 (centres undefined) | 45µM* | i | -5% | 32µM*
Cc1ccc(-c2ccc(CCC(=O)N[C@@H]3CCOC[C@H]3OCC(=O)O)o2)cc1 | -11% | 25µM* | -2% | -1%
Cc1nc2c(c(-c3ccc(O)cc3)n1)CN(C(=O)C1CC1)CC2 | -29%[172 µM] | i | 9%[70.6 µM] | -6%[138 µM]
SMILES | HEK293 tox | FLuc inh | NPR1 antag | NIH3T3 tox
Cc1ccccc1-c1ccnc(-c2nnc(C)n2Cc2ccccc2)c1 | 79µM* | i | -2%[70.6 µM] | ?
O=C(O)CCn1ncc2cc(OCC3CCN(C(=O)C4CCCC4)CC3)ccc21 | 3%[172 µM] | ? | 1%[70.6 µM] | ?
COCC(=O)N1CCN(C(=O)c2cccc(-c3ccccc3OC)c2)CC1 | i | . | . | 0%
O=C(NCc1ccc(C(F)(F)F)cc1)C1CCCN(c2nccc(Nc3ccccc3F)n2)C1 (centres undefined) | ? | . | . | 32µM*
CN1CCC(C(=O)N2CCC3(CC2)OC(=O)N(Cc2ccccc2F)C3(C)c2ccccc2)CC1 (centres undefined) | ? | i | -8% | ?
O=C(c1cccc(F)c1)N1CCCCCC1CN1CCOCC1 (centres undefined) | i | . | . | -11%
COc1ccc(-c2cc(N3CCC(NC(=O)c4ccc(C)cc4C)C3)n[nH]2)cc1 (centres undefined) | ? | i | -10% | ?
O=C(Cc1ccccc1)NCC1CN(C(=O)Cc2cccc(Oc3ccccc3)c2)CC12CN(c1ccccc1)C2 (centres undefined) | ? | i | -17% | ?
COCCOCC(=O)N1CC(Oc2ccc(-c3noc(-c4ccccc4)n3)cc2)C1 | ? | ? | 10µM* | ?
COc1ccc(S(=O)(=O)NC[C@@H]2C=C(C)[C@H](CC(=O)N(C)Cc3cccnc3)C[C@H]2C(C)C)cc1 | ? | i | -12% | 10µM*
COC(=O)[C@@H]1Cc2ncn(Cc3ccc(OC)cc3)c2CN1Cc1ccc(F)cc1 | 63µM* | i | ? | ?
O=C1CCC(CNS(=O)(=O)Cc2ccccc2F)CCN1Cc1ccccc1 (centres undefined) | i | . | . | -25%
CCC1Oc2ccc(NC(=O)Nc3cccc(OC)c3)cc2CN(Cc2ccc3c(c2)OCO3)C1=O (centres undefined) | 32µM* | i | 1% | ?
COCCn1c(C)nnc1-c1cc(-c2ccc(OC)c(OC)c2)ccn1 | 2%[172 µM] | i | 2%[70.6 µM] | 89µM*
CCOc1ccc(C(=O)N2CCC(Cc3nc(-c4cnccn4)no3)CC2)cc1 | -27% | i | -8% | ?
Cc1nc(CN2Cc3nc(N(C)c4ccccc4)ccc3OCC2=O)cs1 | ? | i | ? | ?
COc1cccc(-c2cc3c(=O)n(CCNC(=O)Cc4cccs4)ccn3n2)c1 | ? | 16µM* | -15% | -28%
O=C(Nc1ccc(F)cc1)c1cccn2cncc12 | ? | 45µM* | -1%[70.6 µM] | -27%[138 µM]
COCCCNc1ccnc(-c2nnc(C)n2-c2ccccc2)c1 | -10%[172 µM] | i | -14%[70.6 µM] | 100µM*
O=C(c1ccc(Br)o1)N1CCCN(c2cc(-c3ccc(Cl)cc3)[nH]n2)CC1 | ? | i | ? | 40µM*
CCOc1ccc(-c2nc(C3CC(=O)N(Cc4ccccc4OC)C3)no2)cc1 (centres undefined) | 45µM* | i | -13% | 22µM*
O=C(NCC1CC1)c1ccc2nc(-c3ccccn3)oc2c1 | 112µM* | . | . | ?
O=C(c1cccs1)N1CCN(c2cc(-c3cccs3)[nH]n2)CC1 | -31% | i | -4% | ?
O=C(Nc1cccc(F)c1)N1CCc2c(c3ccccc3n2CC2CC2)C1 | 45µM* | i | -16% | 25µM*
Cn1cccc1-c1noc(C2CCN(C(=O)CCn3cnc4ccccc43)CC2)n1 | ? | . | . | -38%
COc1cc(C)ccc1OCc1cc(C(=O)N(C)Cc2ncccc2C)no1 | 40µM* | i | 3% | 35µM*
CN1c2cc(C(=O)N3CCN(c4ccc(F)cc4)CC3)ccc2C(=O)N2CCCCC21 (centres undefined) | ? | i | 0% | -6%

Source: PubChem BioAssay
